The values that follow come from PubChem BioAssay AID504810 (National Center for Advancing Translational Sciences (NCATS), 2011).

The campaign covered roughly 330,000 compounds. About 670 (0.2%) were called active.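 The calls were made as follows: active = activity change below a set negative limit, meaning inhibition stronger than a set level (cut at about -70% in these data); inconclusive = activity change between two set negative limits; inactive = the rest.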 Shown is part of a subset that was picked to be rich in actives.
% is scaled to controls: 0 for no effect and ±100 for the full control effect.

For the experiment, the target named is Thyrotropin receptor (Homo sapiens) (UniProt P16473). The experiment in a line: Antagonists of the Thyroid Stimulating Hormone Receptor: HTS campaign. Conditions: TSHR-expressing cells, TSH-stimulated cAMP HTRF, 2 h; at 11.5 µM; active compounds read low. An excerpt: The thyroid-stimulating hormone receptor (TSHR) is a member of the 7 trans-membrane-spanning receptor (7TMR) family of cell surface receptors. TSHR-mediated hyperthyroidism is important in thyroid pathology. The development of small molecule antagonists of TSHR may lead to therapeutic approaches for TSHR-mediated hyperthyroidism caused by constitutively activating mutations or stimulating auto-antibodies associated with Graves' disease. Graves' disease is the leading cause of hyperthyroidism and is caused by autoantibodies that stimulate TSHR (TsAbs) causing thyroid growth and unregulated overproduction of thyroid hormones and existing treatments have liabilities (agranulocytosis). In addition, TSHRs are known to be expressed in multiple extrathyroidal tissues including bone, brain, kidney, testis, fat and cells of the immune system but the role of the TSHR in these tissues is not clear. Therefore, TSHR antagonists/inverse agonists could be used as probes of extrathyroidal TSHR function. Finally, TSHR inverse agonists, which are a subclass of antagonists that inhibit agonist-independent (or basal or constitutive) TSHR signaling, could be used to inhibit TSH-independent signaling in patients with recurrent or metastatic thyroid cancer who are receiving thyroid hormone to suppress TSH. In collaboration between scientist from the NCGC and the NIDDK, a miniaturized HTRF high-throughput screen was developed. It's a cell based assay, where an anti cAMP antibody contains a fluorescent cryptate tag (excitation 337 nm; emission 620 nm) and the acceptor is cAMP-d2 (excitation 620 nm; emission 665 nm). When antibody and cAMP-d2 interact and are excited by a 337 nm light, a FRET occurs resulting in emission at 665 nm. The assay is competition between cAMP-d2 and cAMP (from the cell lysate). The homogeneous protocol allows for one step dispense after stimulation that is automation friendly. NIH Chemical Genomics Center [NCGC] NIH Molecular Libraries Probe Centers Network [MLPCN] MLPCN Grant: MH090855-01 Assay Submitter (PI): Marvin Gerhengorn
Thyrotropin receptor (Homo sapiens), sequence (P16473 whole entry, looked up): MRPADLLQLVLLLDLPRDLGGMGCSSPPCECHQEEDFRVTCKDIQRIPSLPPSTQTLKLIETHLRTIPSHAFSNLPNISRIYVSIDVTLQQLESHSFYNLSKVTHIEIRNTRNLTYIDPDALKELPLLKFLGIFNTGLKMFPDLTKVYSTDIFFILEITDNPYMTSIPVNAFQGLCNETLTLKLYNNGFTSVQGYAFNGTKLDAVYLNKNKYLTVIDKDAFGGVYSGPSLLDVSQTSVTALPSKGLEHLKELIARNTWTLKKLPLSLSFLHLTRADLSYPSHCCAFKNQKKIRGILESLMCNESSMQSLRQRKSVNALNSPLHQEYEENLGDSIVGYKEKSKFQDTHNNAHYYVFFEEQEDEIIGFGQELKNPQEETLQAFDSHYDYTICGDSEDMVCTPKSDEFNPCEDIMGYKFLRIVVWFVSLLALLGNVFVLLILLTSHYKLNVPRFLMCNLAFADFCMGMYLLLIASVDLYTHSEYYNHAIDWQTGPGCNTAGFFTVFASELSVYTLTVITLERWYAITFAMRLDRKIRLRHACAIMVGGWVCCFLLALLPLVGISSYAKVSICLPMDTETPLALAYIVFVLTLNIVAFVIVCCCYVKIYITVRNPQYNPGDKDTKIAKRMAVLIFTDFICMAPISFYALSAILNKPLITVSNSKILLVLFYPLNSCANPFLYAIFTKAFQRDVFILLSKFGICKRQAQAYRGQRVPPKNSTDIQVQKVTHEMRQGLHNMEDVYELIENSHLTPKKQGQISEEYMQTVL
1. 3ul of 200 TSHR freshly harvested cells/well are dispensed into a 1536 TC-treated white solid bottom plate. 2. Through pintool addition, 23nl of compounds and control in 100% DMSO are added to the plate. 3. Then 1ul of EC80 TSH (4nM final) is added to the plate. 4. Assay is incubated at 37 deg C for 2 hours. 5. 2ul of cAMP antibody diluted 1:20 in lysis buffer is added. 6. Immediately following, 2ul of d2 diluted 1:20 in HBSS is added seperately. 7. The assay is incubated for 30 minutes at ambient room temperature. 8. The result is obtained by using a ViewLux read-out with HTRF settings.
Take `c1ccc2c(c1)[I+]c1ccccc1-2`: the activity change, negative = inhibition was -36.8% (inactive).

With `CCOC(=O)c1ncn2c1[C@@H]1CCCN1C(=O)c1cc(OC)ccc1-2`, the activity change, negative = inhibition was -12.5% (inactive). In the case of `COC(=O)C1=C(c2ccc(-c3ccccc3)c(F)c2)C[C@@H]2CC[C@H]1N2C(=O)NCc1ccc(F)cc1` it was -85% (active); in that of `CC(=O)c1c(O)c(C)c(O)c(Cc2c(O)c3c(c(C(=O)/C=C/c4ccccc4)c2O)OC(C)(C)C=C3)c1O`, -26.9% (inactive). Regarding `C[C@]12CCC3C(CC[C@H]4C[C@@H](O)CC[C@]34C)C1CC[C@@H]2O` (stereo not given in full), the activity change, negative = inhibition was 3.15% (inactive). With `COC(=O)C1=C(c2ccc(F)cc2OCc2ccccc2)C[C@@H]2CC[C@H]1N2C(=O)NCc1ccc(Cl)cc1`, the activity change, negative = inhibition is -10% (inactive). In the case of `CC(=O)NBr` it was -6.86% (inactive). For the compound `C[C@]12CC[C@H](O)C[C@H]1CC[C@@H]1C2CC[C@]2(C)[C@@H](C3=CC(=O)OC3)[C@@H](O)C[C@]12O` (stereo not given in full), the activity change, negative = inhibition is -81.8% (active). In the case of `C[C@]12CCC3C(CC[C@H]4C[C@@H](O)CC[C@]34C)C1C[C@@H](O)[C@H]2O` (stereo not given in full) it was 2.4% (inactive). For `COC(=O)C1=C(c2cccc(OCc3ccccc3)c2)C[C@@H]2CC[C@H]1N2C(=O)NCc1ccc(Br)cc1`, the activity change, negative = inhibition was -5.89% (inactive).
